Results: PubChem BioAssay (NCI)
The panel holds about 79,000 compounds, 15% with a hit somewhere; the sample as a whole holds those more often. The source made the active and inactive calls. No stated cut-off is given here; in the data, active means growth inhibition above about 70%; inactive means the rest.

Key:
[1] = NCI Yeast Anticancer Drug Screen. Data for the rad50 strain (AID 155);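 further: 0% = growth of vehicle-only cultures of the same strain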; details: S. cerevisiae rad50 strain growth inhibition, active compounds read high
Summary of the method: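 Yeast carrying a defined DNA repair defect were exposed to test compounds, and growth was compared with vehicle-treated controls to give percent inhibition.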

[2] = NCI Yeast Anticancer Drug Screen. Data for the mec2-1 strain (AID 157); details: S. cerevisiae mec2-1 strain, active compounds read high
Summary of the method: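 Test agents were screened against the mec2-1 yeast strain, with defined DNA repair or cell cycle alteration. Growth was scored as inhibition against vehicle-only controls.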

[3] = NCI Yeast Anticancer Drug Screen. Data for the sgs1 mgt1 strain (AID 161);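 further: 0% = growth of cultures given vehicle only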; details: S. cerevisiae sgs1 mgt1 strain, active compounds read high
Summary of the method: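 Test agents were incubated with a DNA-repair-mutant yeast strain. Growth was then read and compared against vehicle-treated controls.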

[4] = NCI Yeast Anticancer Drug Screen. Data for the cln2 rad14 strain (AID 165);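 further: 0% = growth equal to vehicle treated cultures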; details: S. cerevisiae cln2 rad14 strain, active compounds read high
Summary of the method: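 Growth of compound-exposed yeast (cln2 rad14 genotype) measured and expressed as inhibition relative to vehicle.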

[5] = NCI Yeast Anticancer Drug Screen. Data for the bub3 strain (AID 167); details: S. cerevisiae bub3 mutant strain, active compounds read high
Summary of the method: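 Compounds were applied to a genetically altered yeast strain carrying a cell-cycle control defect. Growth inhibition was scored against vehicle-treated controls.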

[6] = NCI Yeast Anticancer Drug Screen. Data for the mlh1 rad18 strain (AID 175); details: S. cerevisiae mlh1 rad18 strain growth inhibition, active compounds read high
Summary of the method: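 In this whole-cell yeast screen, a strain with altered DNA damage repair is challenged with compound, and its growth is measured against matched vehicle-treated controls.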

[7] = at 5.0 µM (retest, dose inferred, filed as 0.5)
[8] = at 50.0 µM (retest, dose inferred, filed as 5.0)

Measured: growth inhibition

O=C1c2ccccc2C(=O)c2cc(N3C(=O)C=CC3=O)ccc21
active: [1]; [8] 83% | [1]; at 50.0 µM 90.7% | [2]; [8] 89% | [2]; at 50.0 µM 92% | [3]; [7] 96% | [3]; [8] 98% | [3]; at 50.0 µM 91.5% | [4]; [8] 99% | [4]; at 50.0 µM 91.7% | [5]; [7] 97% | [5]; [8] 97% | [5]; at 50.0 µM 87.8% | [6]; [8] 80% | [6]; at 50.0 µM 91.5%
inactive: [1]; [7] 54% | [2]; [7] 50% | [4]; [7] 53% | [6]; [7] 47%

c1ccc(-c2n[nH]c3c4ccccc4c4ccccc4c23)cc1
active: [1]; [8] 92% | [1]; at 50.0 µM 93.8% | [2]; [8] 98% | [2]; at 50.0 µM 95% | [3]; [8] 97% | [3]; at 50.0 µM 94.2% | [4]; [8] 94% | [4]; at 50.0 µM 93.4% | [5]; [8] 95% | [5]; at 50.0 µM 95% | [6]; [8] 96% | [6]; at 50.0 µM 95%
inactive: [1]; [7] 19% | [2]; [7] 16% | [3]; [7] 34% | [4]; [7] 5% | [5]; [7] 13% | [6]; [7] 62%

CC(=O)Oc1ccc(N2C(=O)C=CC2=O)cc1
inactive: [3]; [7] 67% | [3]; at 50.0 µM 52% | [4]; [7] 56% | [4]; at 50.0 µM 54.2% | [6]; [7] 41% | [6]; at 50.0 µM 52.5%
active: [1]; [7] 86% | [1]; [8] 99% | [1]; at 50.0 µM 98.8% | [2]; [7] 81% | [2]; [8] 100% | [2]; at 50.0 µM 99.1% | [3]; [8] 99% | [4]; [8] 100% | [5]; [7] 87% | [5]; [8] 99% | [5]; at 50.0 µM 99% | [6]; [8] 100%

Cc1cc(=O)n(C)c2c(C)cccc12
inactive: [1]; [7] -163% | [1]; [8] -139% | [1]; at 50.0 µM 12.9% | [2]; [7] -47% | [2]; [8] -47% | [2]; at 50.0 µM 15.9% | [3]; [7] -60% | [3]; [8] -57% | [3]; at 50.0 µM 12.4% | [4]; [7] -56% | [4]; [8] -50% | [4]; at 50.0 µM 46.3% | [5]; [7] -73% | [5]; [8] -72% | [5]; at 50.0 µM -2.85% | [6]; [7] -145% | [6]; [8] -107% | [6]; at 50.0 µM 10.2%

ONC(=Nc1cccc2ccccc12)C(=Nc1cccc2ccccc12)NO
inactive: [1]; [7] 9% | [1]; [8] 65% | [1]; at 50.0 µM 33.9% | [2]; [7] -8% | [2]; at 50.0 µM 23.3% | [3]; [7] 8% | [3]; [8] 46% | [3]; at 50.0 µM 13.4% | [4]; [7] -16% | [4]; at 50.0 µM -41.9% | [5]; [7] 10% | [5]; at 50.0 µM 47.5% | [6]; [7] -9% | [6]; at 50.0 µM 57.6%
active: [2]; [8] 97% | [4]; [8] 73% | [5]; [8] 97% | [6]; [8] 91%

Nc1ccc(C(=O)Nc2ccc(C(=O)Nc3ccc(/C=C/c4ccc(NC(=O)c5ccc(N)cc5)cc4S(=O)(=O)O)c(S(=O)(=O)O)c3)cc2)cc1
inactive: [1]; [7] -2% | [1]; at 50.0 µM 68.5% | [2]; [7] -21% | [3]; [7] 3% | [3]; at 50.0 µM 69.3% | [4]; [7] 16% | [4]; [8] 39% | [4]; at 50.0 µM 18.3% | [5]; [7] -15% | [6]; [7] -15% | [6]; [8] 61%
active: [1]; [8] 87% | [2]; [8] 76% | [2]; at 50.0 µM 72.8% | [3]; [8] 78% | [5]; [8] 82% | [5]; at 50.0 µM 70.4% | [6]; at 50.0 µM 74.2%

CC(O)C(O)C(O)C(O)C(O)C(=O)O (stereo not given)
inactive: [1]; [7] -2% | [1]; [8] -6% | [1]; at 50.0 µM 18.4% | [2]; [7] -2% | [2]; [8] -1% | [2]; at 50.0 µM 10.9% | [3]; [7] -1% | [3]; [8] -2% | [3]; at 50.0 µM -9.1% | [4]; [7] 4% | [4]; [8] -3% | [4]; at 50.0 µM 1.95% | [5]; [7] 0% | [5]; [8] 4% | [5]; at 50.0 µM 45.7% | [6]; [7] -1% | [6]; [8] -7% | [6]; at 50.0 µM -10.9%

CCOc1ccc2c(ccc(/C=C\c3cc(C)c4cccnc4c3O)[n+]2C)c1
inactive: [4]; [7] 67% | [5]; [7] 59%
active: [1]; [7] 91% | [1]; [8] 92% | [1]; at 50.0 µM 87.3% | [2]; [7] 81% | [2]; [8] 91% | [2]; at 50.0 µM 89.2% | [3]; [7] 87% | [3]; [8] 93% | [3]; at 50.0 µM 90% | [4]; [8] 87% | [4]; at 50.0 µM 86.8% | [5]; [8] 91% | [5]; at 50.0 µM 82.8% | [6]; [7] 95% | [6]; [8] 93% | [6]; at 50.0 µM 89%

Cc1cc(/C=N/Nc2ccc3cccc(O)c3n2)c(O)c2ncccc12
inactive: [1]; [7] 40% | [2]; [7] 41% | [3]; [7] 51% | [4]; [7] 21% | [5]; [7] 17% | [6]; [7] 58%
active: [1]; [8] 98% | [1]; at 50.0 µM 99.1% | [2]; [8] 98% | [2]; at 50.0 µM 99% | [3]; [8] 99% | [3]; at 50.0 µM 99.1% | [4]; [8] 99% | [4]; at 50.0 µM 98.7% | [5]; [8] 99% | [5]; at 50.0 µM 99.2% | [6]; [8] 98% | [6]; at 50.0 µM 97%

OCc1ccc2c(c1)CC1(C2)Cc2cc3c(cc2C1O)CCC3 (stereo not given)
active: [6]; at 50.0 µM 71%
inactive: [1]; [7] 20% | [1]; [8] 41% | [1]; at 50.0 µM 48.6% | [2]; [7] 18% | [2]; [8] 36% | [2]; at 50.0 µM 42.4% | [3]; [7] 3% | [3]; [8] 22% | [3]; at 50.0 µM 51.8% | [4]; [7] 5% | [4]; [8] 51% | [4]; at 50.0 µM 47.4% | [5]; [7] 21% | [5]; [8] 59% | [5]; at 50.0 µM 33.2% | [6]; [7] 20% | [6]; [8] 57%
